# Screens from PubChem BioAssay.
# In the library only some 7.3% were active in any assay of this set; here they are far more common.
# Tau fibril ThT: inhibitors of human tau fibril formation, thioflavin T binding | recombinant tau K18 P301L, heparin-induced fibrillization, ThT fluorescence | Potency, µM (doses to about 57.4 µM), for the others: top-dose activity, negative = inhibition, hits mostly inhibitors | AID 1460 | P10636 | 2.1% of 270,000 active; further: nearly all actives have a fitted effect of over 55% in size
# Target sequence (P10636 561-689 P618L limits assumed): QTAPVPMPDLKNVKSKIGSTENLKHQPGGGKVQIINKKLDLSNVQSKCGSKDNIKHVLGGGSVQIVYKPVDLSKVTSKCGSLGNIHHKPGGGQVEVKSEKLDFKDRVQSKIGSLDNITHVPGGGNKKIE
#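 In this qHTS, human K18 P301L tau is incubated with compound and heparin for 6 hr at 37 C, and Thioflavin T fluorescence then reports fibril load.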
# Gal4-VP16 FLuc: Gal4-VP16 reporter inhibition counter-screen | AID 2546 | Drosophila S2 Gal4-VP16 UAS-luciferase, luminescence, 20 h | Potency, µM (top dose mostly 53.6 µM), for the others: at the top dose activity, negative = inhibition, usual class: inhibitors | 3.5% of 310,000 active;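 further: Gal4-VP16 expression switched on by copper sulfate through the metallothionein promoter; nearly all actives have a fitted effect of over 50% in size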
# Tau fluor cs: counter-screen for tau fibril formation inhibitors; AID 1463; Potency, µM (top dose mostly 57.7 µM), inactives show at the top dose activity change, negative = decrease; tau K18 P301L Alexa594 fluorescence, heparin fibrillization; 0.93% of 280,000 active; further: nearly all actives have a fitted effect of over 55% in size
#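 Human tau K18 P301L (15 uM unlabeled, 0.24 uM Alexa 594-labeled) in 100 mM sodium acetate pH 7 with 20 uM heparin, 6 hr at 37 C. ThT 30 uM added, 1 hr ambient; Alexa 594 FP and total fluorescence read at 555/632 nm.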
# RORg inh: ROR gamma (mouse) transcription inhibition; Potency, µM (titrated, usually from 53.6 µM), without a hit: at the highest dose activity change, negative = inhibition, most hits filed as inhibitors; Drosophila S2 Gal4-RORgamma UAS-luciferase reporter, 20 h; AID 2551; P51450; 5.4% of 310,000 active; further: nearly all actives have a fitted effect of over 60% in size
# Target sequence (P51450 whole entry, looked up, the tested form may be a part): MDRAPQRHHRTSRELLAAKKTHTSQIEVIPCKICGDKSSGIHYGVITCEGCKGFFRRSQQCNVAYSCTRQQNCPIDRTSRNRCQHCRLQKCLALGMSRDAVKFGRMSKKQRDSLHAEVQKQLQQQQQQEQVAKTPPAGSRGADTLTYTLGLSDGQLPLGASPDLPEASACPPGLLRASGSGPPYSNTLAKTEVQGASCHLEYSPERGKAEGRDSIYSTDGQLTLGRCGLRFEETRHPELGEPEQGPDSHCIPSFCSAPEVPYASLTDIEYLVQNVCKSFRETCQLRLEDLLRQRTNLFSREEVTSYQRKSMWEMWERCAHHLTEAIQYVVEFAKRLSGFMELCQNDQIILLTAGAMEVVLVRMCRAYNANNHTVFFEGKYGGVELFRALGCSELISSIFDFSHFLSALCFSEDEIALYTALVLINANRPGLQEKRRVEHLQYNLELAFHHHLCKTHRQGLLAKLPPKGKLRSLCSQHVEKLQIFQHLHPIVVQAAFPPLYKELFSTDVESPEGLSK
#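 Stably transfected Drosophila Schneider cells are the test system, with ROR gamma fused to Gal4 and luciferase under UAS control; luminescence is read after 20 hr of 700 uM copper sulfate induction at ambient temperature.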
# Tau fibril FP: inhibitors of human tau fibril formation. P10636. K18 P301L tau heparin fibrillization, Alexa594 FP, 6 h. Potency, µM (top dose mostly 57.7 µM), without a hit: at the highest dose activity, negative = inhibition, most hits filed as inhibitors. 0.39% of 280,000 active. AID 1468; further: nearly all actives have a fitted effect of over 55% in size
#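 Compound effects on tau fibrillization are measured by Alexa 594 fluorescence polarization (ex 555, em 632 nm). K18 P301L tau is used at 15 uM with 0.24 uM labeled tracer, and 20 uM heparin induces aggregation over 6 hr at 37 C.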
# An asterisk follows results filed as active; u = inconclusive; x = not tested or not shown; [ ] = remark or other dose. The call rests on the fitted dose curve; in most records, active means well fitted curve in the direction sought with a large enough effect; inconclusive means small, poorly fitted or top-dose-only effect, or another doubt; inactive means no such curve, though single readings can be large; an effect the other way counts as inactive or inconclusive. On the % scale 0 is the no-effect control and ±100 the full control effect; potency means the concentration at half of the fitted maximal effect.
SMILES,Tau fibril ThT,Gal4-VP16 FLuc,Tau fluor cs,RORg inh,Tau fibril FP
O=C1CSC(=S)N1N1C(=O)c2cccc([N+](=O)[O-])c2C1=O,13µM*,-1%[10 µM],-25%,-7%,u
COc1ccc(NC(=S)Nc2cc(C)ccn2)c(OC)c1,-8%,3.2µM*,-7%,6.3µM*,7%
CC(=O)Nc1ccc(-c2cc(-c3ccc(NC(C)=O)cc3)nc(-c3ccc(NC(C)=O)cc3)n2)cc1,4%,-18%,1%,-4%,u
COc1ccccc1-n1c(-c2ccc(Cl)cc2)c[nH]c1=S,2%,7.1µM*,1%,2.8µM*,0%
CCNc1nc(SC(C(C)=O)C(C)=O)nc(N(C)C)n1,7%,-27%,19%,5µM*,6%
CCCCc1nn2c(=O)cc(COC(=O)C3CCCCC3)nc2s1,u,x,-13%,x,3%
CCN(CC)c1cc(C)c2cc(NC(=O)CNC(C)=O)ccc2n1,0%,-10%,3%,-1%,-1%
CN(C)c1ccc(/C=C/C(=O)c2ccccc2O)cc1,4µM*,u,u,-33%,u
COc1ccc(N=Cc2sc3ccccc3c2Cl)cc1,u,19%,-16%,4%,0%
CCCC(=O)N(c1ccc2oc(=O)sc2c1)S(=O)(=O)c1cccs1,32µM*,-14%,-23%,-14%,u
Cc1nc(N2CCOCC2)c2nc(-c3ccccc3)n(CCN3CCCCC3)c2n1,1%,2%,1%,-12%,5%
Cc1cccc(C)c1NC(=O)CN1CCCCCC1,x,-1%,x,20%,x
COc1ccccc1OCCC(=O)OCC(=O)c1[nH]c(C)c(C(C)=O)c1C,u,u,-2%,14µM*,-2%
Clc1cccc(/C(Cc2nc3ccccc3[nH]2)=N\Nc2ccccc2)c1,u,u,7.1µM*[quencher],35µM*,u
COc1ccc(COC(=O)N/N=C2/C[C@@H](O)[C@@H](O)[C@@H]3[C@@H]4C(=O)N(C5CCCCC5)C(=O)[C@H]4CC[C@H]23)cc1,-9%[11.5 µM],10%[10 µM],-3%[11.6 µM],6%[10 µM],-4%[11.6 µM]
CC(=O)Nc1cccc(NC(=S)Nc2cccc(Cl)c2C)c1,-1%,-4%,2%,2%,-6%
O=C(O)CC(C(=O)Nc1ccc(Cl)cc1)N1CCCCCC1 (centres undefined),x,-13%,x,-5%,x
Cc1cccc(CN2C(=O)CSc3ccc(C(=O)NC4CC4)cc32)c1,x,6%,x,26%,x
COc1ccc(NC(=O)Cc2cccc(F)c2)cc1S(=O)(=O)Nc1ccccc1Cl,x,-1%,14µM*[quencher],16%,u
CCCCc1ccc(NC(=S)NCc2ccc(OC)cc2)cc1,-5%,u,-26%,4µM*,-7%
O=C(NNC(=O)c1ccc(O)cc1O)c1ccc(Cl)cc1,-9%,-6%,-2%,-40%,6%
Cc1cccc(Nc2nnc(-c3ccc(C)c(S(=O)(=O)NCC4CCCO4)c3)c3ccccc23)c1 (centres undefined),-10%,x,u,x,-7%
Cc1cc2ncn(-c3ncnc4scc(-c5ccccc5)c34)c2cc1C,-5%,-25%,-2%,5.6µM*,-2%
Cc1nc(-c2ccc(F)cc2)sc1CCNC(=O)c1cccs1,u,x,-6%,x,-11%
COc1ccc(-c2ccc(=O)n(CC(=O)Nc3ccc(N(C)C)cc3)n2)cc1,u,x,u,x,2%
SMILES,Tau fibril ThT,Gal4-VP16 FLuc,Tau fluor cs,RORg inh,Tau fibril FP
O=C(Nc1nccs1)c1ccc(COc2c(F)c(F)cc(F)c2F)cc1,x,-13%,x,11µM*,x
Cn1c(SCCC#N)nnc1-c1ccc(F)cc1,-1%,4%,-3%,-27%,10%
CCC(=O)NC(=S)Nc1ccc(-c2nc3ccc(C)cc3s2)cc1,u,0.89µM*,0%,1.1µM*,-1%
CCCCOc1ccc(C(C)NC(=O)CN2C(=O)CSc3ccc(S(=O)(=O)N4CCOCC4)cc32)cc1 (centres undefined),-1%,x,-22%,x,0%
COc1ccc(Cl)cc1NC(=O)Cn1ccn(Cc2ccc(C)cc2)c(=O)c1=O,2%,x,-15%,x,-4%
CCOc1ccc(-c2nnc(SCC(=O)Nc3cc(F)ccc3F)o2)cc1,-4%,x,3%,x,-6%
CN(C)S(=O)(=O)c1cccc(NC(=S)NC23CC4CC(CC(C4)C2)C3)c1,x,u,x,4.5µM*,x
O=c1[nH]n(Cc2ccccc2)c2ccccc12,x,-8%,x,3%,x
CCOC(=O)c1sc(NC(=O)c2cccc(S(=O)(=O)N3CCc4ccccc43)c2)c(C#N)c1C,u,5.6µM*,u,u,8%
N/C(=N/O)c1nc(N2CCCCC2)nc(N2CCCCC2)n1,-3%,u,7%,8.9µM*,9%
COc1ccc(Nc2c3c(nc4c(-c5ccccc5)c(C)nn24)CCC3)cc1,u,3.5µM*,-27%,3.2µM*,12%
O=C(Nc1nc2ccccc2s1)C1CCCO1 (centres undefined),-10%,-22%,-3%,-3%,2%
COc1ccc(-n2c(-c3cnccn3)n[nH]c2=S)cc1,2%,-10%,4%,u,-6%
COC(=O)c1ccccc1-n1cc2c(c1-c1cccc(C)c1)c(=O)n(C)c(=O)n2C,-6%,x,-9%,x,-8%
CCc1c(C)c(C#N)c2nc3ccccc3n2c1-n1nc(C)cc1C,1%,-7%,-3%,18%,0%
O=C(O)c1cccc(N2C(=O)/C(=C/c3ccc(SCc4ccc(Cl)cc4)o3)SC2=S)c1,16µM*,-16%,u,26%,u
Cc1cccc(C(=O)Nc2ccc(C(=O)OCc3cc(=O)n4nc(CC(C)C)sc4n3)cc2)c1,5%,x,7%,x,-4%
O=[N+]([O-])c1cc(CN2CCN(c3cccc(C(F)(F)F)c3)CC2)c2cccnc2c1O,16µM*,u,-16%,0.11µM*,1%
O=[N+]([O-])c1cc(CN2CCCC2)c2cccnc2c1O,16µM*,u,-23%,u,-14%
COc1ccccc1C(=O)NNC(=O)c1ccccc1F,-2%,-25%,1%,-39%,4%
COC(=O)c1ccc(NC(=S)NC2CCc3ccccc32)cc1 (centres undefined),-14%,u,u,7.9µM*,u
Cc1ccc(C)n1-c1nnc(N2CCCC(C(=O)NCc3ccc(F)cc3)C2)s1 (centres undefined),u,x,-18%,x,u
Cc1cc(C(=O)N/N=C/c2cc(N=Nc3ccccc3)ccc2O)n[nH]1,7.1µM*,11µM*,u,10µM*,1%
Cc1cc(C)c(S(=O)(=O)NCC(c2ccc(N(C)C)cc2)N2CCc3ccccc32)c(C)c1 (centres undefined),u,x,u,x,7%
CN(C)/C=N/C(=S)Nc1ccc(F)cc1,4%,u,3%,11µM*,6%
CCCCCCNC(=O)CC(c1ccccc1)c1cc(Br)ccc1O (centres undefined),14%,10µM*,8%,2.8µM*,5%
